Laboratory results from PubChem BioAssay AID1159580 (chemical genetic matrix, 2015).
Several values for one entry are separate records, joined by “and”; a condition that tells them apart may be missing. Equal values may be shown once. The whole screen tested about 5,500 compounds, of which about 2,000 (36%) were called active. Inconclusive results (about 18%) are left out. No stated cut-off is given here; in the data, active means normalized growth mostly below about 0.91 (no sharp cut-off); inconclusive means no clear call, values can overlap the other calls; inactive means mostly above about 0.92. The list shows a part of the results.

Test: chemical genetic growth profiling, strain panel (AID 1159580);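 further: tested at 20 µM; growth read once vehicle control cultures reached saturation at 30 °C; 1 = growth at the plate median or of vehicle wells; lower values mean less growth of the strain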
Details: growth OD

Measured: normalized growth

CCC(C(N)=O)c1ccccc1 (configuration not stated)
inactive: S. cerevisiae deletion strains, locus YAL013W, strain DEP1, active compounds read low 1.02 | S. cerevisiae deletion strains, locus YBR021W, strain FUR4, active compounds read low 1.04 | S. cerevisiae deletion strains, locus YBR229C, strain ROT2, active compounds read low 0.999 | S. cerevisiae deletion strains, locus YCL029C, strain bik1, active compounds read low 0.992 | S. cerevisiae deletion strains, locus YDL035C, strain GPR1, active compounds read low 1.03 | S. cerevisiae deletion strains, locus YDL074C, strain BRE1, active compounds read low 1.04 | S. cerevisiae deletion strains, locus YDL101C, strain DUN1, active compounds read low 1.01 | S. cerevisiae deletion strains, locus YDL134C, strain PPH21, active compounds read low 1 | S. cerevisiae deletion strains, locus YDL185W, strain tfp1, active compounds read low 0.997 | S. cerevisiae deletion strains, locus YDL192W, strain arf1, active compounds read low 1 | S. cerevisiae deletion strains, locus YDR101C, strain arx1, active compounds read low 0.986 | S. cerevisiae deletion strains, locus YDR150W, strain NUM1, active compounds read low 1 | S. cerevisiae deletion strains, locus YDR162C, strain NBP2, active compounds read low 1.03 | S. cerevisiae deletion strains, locus YDR318W, strain mcm21, active compounds read low 0.998 | S. cerevisiae deletion strains, locus YDR388W, active compounds read low 0.999 | S. cerevisiae deletion strains, locus YDR502C, strain sam2, active compounds read low 1.01 | S. cerevisiae deletion strains, locus YEL061C, strain CIN8, active compounds read low 1.02 | S. cerevisiae deletion strains, locus YER110C, active compounds read low 0.987 | S. cerevisiae deletion strains, locus YER155C, strain BEM2, active compounds read low 0.998 | S. cerevisiae deletion strains, locus YER167W, strain BCK2, active compounds read low 1.01 | S. cerevisiae deletion strains, locus YGL078C, strain dbp3, active compounds read low 1 | S. cerevisiae deletion strains, locus YGL086W, strain mad1, active compounds read low 0.997 | S. cerevisiae deletion strains, locus YGL248W, strain PDE1, active compounds read low 1 | S. cerevisiae deletion strains, locus YGR078C, strain PAC10, active compounds read low 1.03 | S. cerevisiae deletion strains, locus YGR135W, strain pre9, active compounds read low 1 | S. cerevisiae deletion strains, locus YGR229C, strain SMI1, active compounds read low 1.01 | S. cerevisiae deletion strains, locus YGR252W, strain gcn5, active compounds read low 1.11 | S. cerevisiae deletion strains, locus YHR030C, strain SLT2, active compounds read low 1.01 and 0.954 | S. cerevisiae deletion strains, locus YHR079C, strain IRE1 (second series), active compounds read low 0.99 | S. cerevisiae deletion strains, locus YHR079C, strain IRE1, active compounds read low 0.992 | S. cerevisiae deletion strains, locus YHR094C, strain hxt1, active compounds read low 0.982 | S. cerevisiae deletion strains, locus YHR129C, strain ARP1, active compounds read low 1 | S. cerevisiae deletion strains, locus YHR200W, strain rpn10, active compounds read low 1.01 | S. cerevisiae deletion strains, locus YIL066C, strain RNR3, active compounds read low 1.01 | S. cerevisiae deletion strains, locus YIL073C, strain SPO22, active compounds read low 0.946 | S. cerevisiae deletion strains, locus YIL125W, strain kgd1, active compounds read low 1.01 | S. cerevisiae deletion strains, locus YIR030C, strain dcg1, active compounds read low 0.998 | S. cerevisiae deletion strains, locus YJL095W, strain BCK1, active compounds read low 1.03 and 0.98 | S. cerevisiae deletion strains, locus YJL134W, strain LCB3, active compounds read low 1.01 | S. cerevisiae deletion strains, locus YJL168C, strain set2, active compounds read low 0.981 | S. cerevisiae deletion strains, locus YJL187C, strain SWE1 (second series), active compounds read low 1.01 | S. cerevisiae deletion strains, locus YJR043C, strain POL32, active compounds read low 1.04 | S. cerevisiae deletion strains, locus YJR066W, strain TOR1, active compounds read low 0.899 | S. cerevisiae deletion strains, locus YJR075W, strain HOC1, active compounds read low 1.01 | S. cerevisiae deletion strains, locus YKL009W, strain mrt4, active compounds read low 1.02 | S. cerevisiae deletion strains, locus YKL068W, active compounds read low 0.998 | S. cerevisiae deletion strains, locus YKL085W, strain MDH1 (second series), active compounds read low 1 | S. cerevisiae deletion strains, locus YKL085W, strain MDH1, active compounds read low 1 | S. cerevisiae deletion strains, locus YKL190W, strain CNB1, active compounds read low 1.02 | S. cerevisiae deletion strains, locus YKR001C, strain vps1, active compounds read low 0.989 | S. cerevisiae deletion strains, locus YLR039C, strain RIC1, active compounds read low 1.04 | S. cerevisiae deletion strains, locus YLR058C, strain SHM2, active compounds read low 1.01 | S. cerevisiae deletion strains, locus YLR102C, strain apc9, active compounds read low 0.983 | S. cerevisiae deletion strains, locus YLR113W, strain HOG1, active compounds read low 1.01 | S. cerevisiae deletion strains, locus YLR262C, strain YPT6, active compounds read low 1.04 | S. cerevisiae deletion strains, locus YLR268W, strain sec22, active compounds read low 1.01 | S. cerevisiae deletion strains, locus YLR330W, strain CHS5, active compounds read low 1.01 | S. cerevisiae deletion strains, locus YLR342W, strain FKS1 (second series), active compounds read low 1.02 | S. cerevisiae deletion strains, locus YLR371W, strain rom2, active compounds read low 0.984 | S. cerevisiae deletion strains, locus YLR418C, strain cdc73, active compounds read low 1.06 | S. cerevisiae deletion strains, locus YML016C, strain PPZ1, active compounds read low 1.01 | S. cerevisiae deletion strains, locus YML032C, strain rad52, active compounds read low 1.01 | S. cerevisiae deletion strains, locus YML124C, strain tub3, active compounds read low 0.994 | S. cerevisiae deletion strains, locus YMR078C, strain ctf18, active compounds read low 0.996 | S. cerevisiae deletion strains, locus YMR223W, strain ubp8, active compounds read low 0.986 | S. cerevisiae deletion strains, locus YMR263W, strain SAP30, active compounds read low 1.02 | S. cerevisiae deletion strains, locus YMR307W, strain GAS1, active compounds read low 1.1 | S. cerevisiae deletion strains, locus YNL067W, strain RPL9B, active compounds read low 1.04 | S. cerevisiae deletion strains, locus YNL128W, strain TEP1, active compounds read low 1.02 | S. cerevisiae deletion strains, locus YNL153C, strain GIM3, active compounds read low 1.01 | S. cerevisiae deletion strains, locus YNL183C, strain NPR1, active compounds read low 0.903 | S. cerevisiae deletion strains, locus YNL233W, strain BNI4, active compounds read low 1.01 | S. cerevisiae deletion strains, locus YNL250W, strain rad50, active compounds read low 1 | S. cerevisiae deletion strains, locus YNL271C, strain bni1, active compounds read low 1 | S. cerevisiae deletion strains, locus YNL298W, strain CLA4, active compounds read low 1.01 | S. cerevisiae deletion strains, locus YNL307C, strain MCK1, active compounds read low 1.01 | S. cerevisiae deletion strains, locus YNL322C, strain KRE1, active compounds read low 1.01 | S. cerevisiae deletion strains, locus YNR052C, strain pop2, active compounds read low 0.984 | S. cerevisiae deletion strains, locus YOL006C, strain TOP1, active compounds read low 1.06 | S. cerevisiae deletion strains, locus YOL012C, strain htz1 1.05 | S. cerevisiae deletion strains, locus YOL147C, strain pex11, active compounds read low 0.988 | S. cerevisiae deletion strains, locus YOR061W, strain CKA2, active compounds read low 1.01 | S. cerevisiae deletion strains, locus YOR069W, strain VPS5, active compounds read low 1.01 | S. cerevisiae deletion strains, locus YOR136W, strain idh2, active compounds read low 1 | S. cerevisiae deletion strains, locus YOR144C, strain elg1, active compounds read low 0.997 | S. cerevisiae deletion strains, locus YOR184W, strain ser1, active compounds read low 1 | S. cerevisiae deletion strains, locus YOR231W, strain MKK1, active compounds read low 0.95 | S. cerevisiae deletion strains, locus YOR316C, strain cot1, active compounds read low 0.988 | S. cerevisiae deletion strains, locus YPL055C, strain LGE1, active compounds read low 1.05 | S. cerevisiae deletion strains, locus YPL241C, strain CIN2, active compounds read low 1.01 | S. cerevisiae deletion strains, locus YPL256C, strain CLN2, active compounds read low 0.962 | S. cerevisiae deletion strains, locus YPR119W, strain clb2, active compounds read low 0.986 | S. cerevisiae deletion strains, locus YPR141C, strain kar3, active compounds read low 1.01 | S. cerevisiae deletion strains, locus YPR163C, strain tif3, active compounds read low 0.999 | S. cerevisiae deletion strains, locus YPR167C, strain met16, active compounds read low 0.999 | S. cerevisiae deletion strains, strain wtn01, active compounds read low 1 | S. cerevisiae strains, strain wild type, active compounds read low 1.01
